From ChEMBL document CHEMBL4513216, “Probing the Open Global Health Chemical Diversity Library for Multistage-Active Starting Points for Next-Generation Antimalarials” (ACS Infect Dis, 2020)
The whole screen tested about 69,000 compounds, of which about 8,600 (12%) showed an effect of 50% or more. For the sample, strong results were picked, then their nearest neighbours and some compounds at random.

Test system: Plasmodium berghei
Assay: Screen against P. berghei liver stage (PbLuc), transformed with Luciferase, at 10uM
Type: functional, HepG2
Conditions: tested at 10 uM

SMILES | INHIBITION
CC(=O)c1cccc(OCCCC(=O)N(C)Cc2cnn(C)c2)c1 | 82.2%
COc1cccc2sc(N3CCN(C(=O)c4cc(C)on4)CC3)nc12 | 17.1%
CCO[C@H]1C[C@@H](O)C12CCN(C(=O)CC(F)(F)F)CC2 | 90.2%
CC(=O)c1cnc(NCCN2CCCC(c3ccccc3)C2)nc1C (stereo unspecified) | 23.3%
COc1ccc(CN2CCC3(CC2)CC(c2cccnc2)CO3)cc1 (stereo unspecified) | 15.4%
Cc1oc(-c2cccs2)nc1C(=O)N1CCCC1Cn1cccn1 (stereo unspecified) | 36.1%
CSCCc1c(-c2ccccc2)ncn1[C@H]1C[C@@H](C(=O)O)N(C)C1 | 19.5%
CCn1cnnc1CNC(=O)c1cc(Cl)c(I)cc1OC | -7.31%
NC(=O)c1ccc(CN2C(=O)C3(CCNCC3)Nc3ccccc32)cc1 | 67%
CS(=O)(=O)NC[C@]12COC[C@H]1CN(C(=O)C1CC=CC1)C2 | 23.1%
Fc1ccc2[nH]c(C3CCCN3CCc3ccccn3)nc2c1 (stereo unspecified) | 21.8%
O=C(Cc1ccccc1F)N1CCN(C(=O)c2ccoc2)CC1 | 16.6%
CCn1ccnc1CN1CCCC1c1c(C)nn(C)c1OC (stereo unspecified) | 65.4%
N#Cc1ccc(CN2CCCN(C(=O)CCn3cncn3)CC2)cc1 | -14.3%
CCS(=O)(=O)N1CCC2(CCC(N3CCCC3)c3ccccc32)CC1 (stereo unspecified) | 23.1%
O=C(NCc1csc(-c2cnccn2)n1)c1cnn2c1CCCC2 | 8.7%
Cc1cccc(C(=O)N2CCn3cc(CN4CCCCC4)nc3C2)n1 | 49.7%
COCCN1CCN(CC(O)c2ccc(OC(F)(F)F)cc2)CC1 (stereo unspecified) | -24.2%
CCOCC1CN(Cc2cnn(C)c2)Cc2nn(C)cc21 (stereo unspecified) | 18.2%
O=C(c1cnccn1)N1CCCC(c2cccc(-n3ccnc3)n2)C1 (stereo unspecified) | 50.1%
c1cnc(N2CCC(c3nccn3CC3CC3)CC2)nc1 | 36.5%
COc1c(C2CCCN2Cc2cc(C)no2)c(C)nn1C (stereo unspecified) | 0.938%

SMILES | INHIBITION
O=C(NCCCn1cncn1)N1CCC(N2CCCCC2)CC1 | -17.167%
CN(C)C(=O)COCC1CN(Cc2ccoc2)Cc2ncn(C)c21 (stereo unspecified) | 12.5%
CCn1cc(NC(=O)C2CCN(Cc3nc(C)c(C)s3)CC2)cn1 | 55.6%
O=C(Cc1ccccc1)N1CCCC2(COCCN(CC3CC3)C2)C1 (stereo unspecified) | 19.5%
CC(=O)N1CCC(n2nccc2-c2cnc(NCCO)nc2)CC1 | 33.7%
O=C1[C@H]2CN(C3CCOCC3)C[C@H]2CN1Cc1ccncc1 | -2.46%
CCNc1ncc(C(=O)NCc2csc(-c3ncccn3)n2)cn1 | 62.2%
CCCn1nc(C2CCNCC2)n(Cc2ccccc2)c1=O | 26.8%
CCOc1ccnc(N2CCN(C(=O)c3cnc[nH]3)CC2)n1 | 31.8%
COc1cc(C)nc(N2CCN(C(=O)COC3CCCC3)CC2)n1 | 26.36%
CCc1nc(C)c(CN2CCOC(Cc3cccc4ccccc34)C2)[nH]1 (stereo unspecified) | 18.6%
Cn1ncc2c1CCCC2NCc1cccc(F)c1 (stereo unspecified) | 4.71%
Cc1nc(CN2C(=O)CCC23CCN(Cc2ccco2)CC3)cs1 | 3.17%
Cc1cnn(CCC(=O)N(CC2CN(C)CCO2)c2nccs2)c1 (stereo unspecified) | -31.6%
Cc1cnccc1CN(C)Cc1c[nH]nc1-c1ccc(F)cc1F | 18.6%
CC(C)Nc1ncnc2c1CCN(C(=O)c1ccc[nH]1)CC2 | 70.7%
CC(=O)N1CCC[C@@H](NCc2cccc(F)c2)[C@@H]1c1ccc(C)s1 | -32.2%
COc1ccc2c(c1)Cc1c-2nc(N)c(C#N)c1C1CCOC1 (stereo unspecified) | 73.9%
CS(=O)(=O)c1ccc(NC(=O)N2C[C@H](O)[C@@H](N3CCOCC3)C2)cc1 | 67.5%
Cc1cc(-c2ccccc2C(=O)O)nc(C2CCCN2S(C)(=O)=O)n1 (stereo unspecified) | 12.8%
Cc1ccc(CNC2CCCc3c2cnn3C)s1 (stereo unspecified) | -10.8%
CC(C(=O)Nc1ccccn1)n1ccc(C(F)(F)F)n1 (stereo unspecified) | 11%

SMILES | INHIBITION
CC[C@H]1CN(C(=O)c2cnc(N3CCN(C)CC3)nc2C)CC[C@@]1(C)O | 1.93%
N#Cc1c(Cl)nsc1NCc1ccc(N2CCSCC2)cc1 | 59.5%
COc1ccc(F)cc1C(=O)N1C[C@H]2CC(OC)C[C@H]2C1 (stereo partly specified) | 23.2%
Fc1ccccc1Oc1nccnc1C1CCCN(C2CCOCC2)C1 (stereo unspecified) | -3.02%
NC(=O)c1cc2c(nc1Oc1ccccc1CN1CCCCC1)CCC2 | 27.4%
Cc1cc(CN2CCc3c(CNc4ncccn4)cncc3C2)oc1C | 67.2%
CN1CCCC1CNC(=O)CCCOc1ccc(Br)cc1 (stereo unspecified) | -62.6%
CC(C)c1noc(CN2CCN(CCO)CC2)n1 | -10.875%
CN(Cc1ccc(-n2cccn2)cc1)C[C@@H]1CCCN2CCCC[C@H]12 | 70%
NC(=O)C1CCCN(C(=O)c2cnc3c(cnn3C3CCCC3)c2)C1 (stereo unspecified) | 56.6%
c1ccc(N2CC[C@H](OCC3CC3)[C@@H]2Cc2cccnc2)nc1 | 37.5%
COCCN1C[C@@H]2CC[C@H]1CN(C(=O)CCc1n[nH]c(C)c1C)C2 | -4.92%
COc1ccc(CN2CCn3cccc3C2C)cc1F (stereo unspecified) | 59.4%
CC(C)CN1C[C@H]2CCN(Cc3cccnc3)CC[C@H]2S1(=O)=O | 42.1%
Cn1cc(CN2C[C@H]3CCN(C(=O)c4cscn4)C[C@H]3C2)cn1 | 43.9%
CCC(=O)Nc1cccc(OCC(=O)N2CC=CC2C(C)C)c1 (stereo unspecified) | -16.6%
O=C(NCc1cccc(F)c1F)c1cc(CN2CCCC(O)C2)on1 (stereo unspecified) | 34.1%
Cn1cc(CN2CCC(c3cc(COc4cccc(Cl)c4)[nH]n3)C2)cn1 (stereo unspecified) | 21.955%
CCC(CC)c1cc(CNC(=O)N2CCCC(c3ncc[nH]3)C2)on1 (stereo unspecified) | -1.79%
Cc1cnc(C(=O)N(CCN(C)C)Cc2ccc(Cl)cc2)cn1 | 12.2%
CCOc1ncccc1NC(=O)c1ccc(C(C)=O)s1 | 7.24%
Cc1cnc(N(C)Cc2cnc3ccccc3n2)nc1N(C)C | 46.4%

SMILES | INHIBITION
CN1CCCC(c2nccnc2-c2cccc(Cl)c2)C1 (stereo unspecified) | 11.575%
O=C(c1ccc[nH]1)N1CCCC(c2cc(C(F)(F)F)[nH]n2)C1 (stereo unspecified) | 54.4%
O=C(c1ccc(Cn2cnnn2)cc1)N1CCC(c2ccncc2)CC1 | -23%
CCNC(=O)C1CCN(Cn2nc(-c3ccc(F)cc3)oc2=O)CC1 | 30.6%
O=S(=O)(CCCS(=O)(=O)c1ccc2c(c1)OCCCO2)c1ccccc1 | -46.8%
CC(C)n1ccnc1C1CCCN(c2cc(C(=O)NC3CC3)ccn2)C1 (stereo unspecified) | 31.2%
CCS(=O)(=O)N1CC[C@H]2[C@H]1CC(=O)N2Cc1csc(C)n1 | -10.3%
CN(C)S(=O)(=O)N1CCC(C)(c2ncc(C(N)=O)s2)CC1 | -7.66%
O=C(Cc1ccccn1)N1CCC2(CC1)CN(c1ccccn1)CCO2 | 21.7%
CCN1CCN(C)C2(CCN(Cc3ccsc3)CC2)C1=O | 17.4%
CCOCCN1CCN(c2ccc(CN(C)C)cn2)CC1 | 7.24%
Cc1ccccc1C1(CNCc2cnc(N3CCOCC3)nc2)CC1 | -5.22%
CCc1ncc2c(n1)CN(Cc1ncc(C(C)(C)C)o1)CC2 | 20%
Cc1noc(C(C)C)c1C(=O)NCCN1CCCCCC1=O | 11.6%
OCCOc1cc(F)ccc1NCc1nc(-c2cccs2)no1 | 12.8%
Cc1cccc2[nH]c(C3CCCN(Cc4ccccc4C(=O)O)C3)nc12 (stereo unspecified) | 37.6%
O=C(c1ccnc(-n2ccnc2)c1)N1CCCC(n2cccn2)C1 (stereo unspecified) | 36.1%
O=C(C1CCOc2ccccc2C1)N1Cc2cnn(CCO)c2C1 (stereo unspecified) | 27.6%
CCOC(=O)C1=NOC(Cc2cc(OC)c3c(c2)OCO3)C1 (stereo unspecified) | 60%
CN(Cc1ccco1)[C@@H]1CN(Cc2ccsc2)C[C@@H]2CCCO[C@@H]21 | 17.5%
Cc1csc(CNc2nc3c(s2)c(C)nn3C)n1 | 8.03%
CN(C)c1nc(N2CCCC2)nc2c1CCN(Cc1nccn1C)CC2 | 50.3%

SMILES | INHIBITION
CC(C)n1cnc2ccc(NC(=O)CCCn3cccn3)cc2c1=O | -5.38%
c1cncc(CN2CCCn3nnc(CN4CCCCC4)c3C2)c1 | 16.8%
CN(C)S(=O)(=O)N1CCC(c2ccncc2)CC1 | -33.4%
CCOCC(=O)N1C[C@@H]2CC[C@H]1CN(C(=O)c1ccncc1)C2 | -30.7%
CC(NC(=O)N(C)CCOc1ccccc1F)c1nncn1C (stereo unspecified) | 7.08%
CCSc1nsc(NC(=O)COc2ccc3c(c2)OCO3)n1 | 49.4%
CCn1ccc(-c2cc(NCCCOc3ccccc3C)nc(C)n2)n1 | 82.4%
N#Cc1ccc(S(=O)(=O)NC(=O)C2CC2)c(C(F)(F)F)c1 | 54.9%
O=c1c2cnc(N3CCCCC3)nc2ccn1-c1ccccc1F | -2.04%
Cc1cnc2n(c1=O)C(CC(=O)NCc1ccccc1Cl)CS2 (stereo unspecified) | 6.67%
COc1ccc(C(C)N2CCC(OC)CC2)cc1Cl (stereo unspecified) | 42.4%
NC(=O)C1(CCCc2cccnc2)CCCN(c2ncccn2)C1 (stereo unspecified) | 0.932%
O=C(CCc1nnc2ccccn2c1=O)NCc1ccc2c(c1)OCO2 | 57%
Cc1nc(NC2CCCC2)c2c(n1)c(C)nn2C | 41.5%
O=S(=O)(C1CC1)N1CC[C@]2(C[C@@H](Oc3ccccn3)CO2)C1 | 17.3%
COCCN1C(=O)[C@@H]2CC[C@H]1CN(c1nccc(C3CCCC3)n1)C2 | -47.9%
Cn1nccc1CNS(=O)(=O)c1cc(F)ccc1Br | 6.02%
FC1(F)CCN(Cc2ccccn2)CC12CCN(c1cnccn1)C2 (stereo unspecified) | 34%
